Compound activity deposited in PubChem BioAssay by National Center for Advancing Translational Sciences (NCATS).
ERK EGF inh: blocks ERK signaling stimulated by EGF | hit rate 0.41% among 130,000 | AID 1454 | HEK293-V1b, EGF-stimulated phospho-ERK AlphaScreen | Potency, µM (top dose mostly 11.5 µM), actives largely listed as inhibitors; active = well fitted inhibition curve with a large enough effect; also: nearly all actives have a fitted effect of over 55% in size
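HEK293 cells stably expressing V1b receptor, serum-reduced (1% FBS) overnight, got compound for 30 min at 37C, then 25 nM EGF for 5 min. Lysate phospho-ERK read by AlphaScreen SureFire; AC50 from Hill fits.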
Hits are given with their value; – = inactive; ! = not active in a repeat. Shown is part of a subset that was picked to be rich in hits.

SMILES	ERK EGF inh
CN(C)c1ccc(N=Nc2ccccc2C(=O)OCC(=O)N(C)c2ccccc2)cc1	10µM
O=S(=O)(O)c1ccc(N=Nc2ccccc2)cc1	–
Oc1ccc(Nc2ncnc3scc(-c4ccccc4)c23)cc1	22µM
CCOC(=O)N/N=C/C=C/c1ccccc1[N+](=O)[O-]	–
CN(C(=O)COC(=O)c1n[nH]c2ccccc12)c1ccccc1	–
O=C(CN1CCSC1=NCc1ccccc1)c1ccc(Cl)c(Cl)c1	–
CC(=O)OC1COC(OC2C(O)C(C)OC(OC3C(OC4CCC5(C)C(CCC6(C)C5CC=C5C7CC(C)(C)CCC7(C(=O)O)CCC56C)C4(C)CO)OCC(O)C3O)C2O)C(O)C1OC(C)=O (stereo not drawn)	20µM
CC(=O)O[C@@H](C)C#C[Si](C)(C)c1ccccc1	–
Cc1cc(-c2ccccc2)nc2cc(C(=O)NCCCn3ccnc3)nn12	–
COc1ccc(-c2cn[nH]c2-c2ccc(OCc3ccccc3F)cc2O)cc1OC	32µM
Cc1cnc([N+](=O)[O-])n1CCOC(=O)NC(=O)c1ccc(F)cc1	–
COc1ccc2c(c1)O[C@@H](c1cccc(C(F)(F)F)c1)[C@H](OC(=O)NCc1ccco1)C2=O	–
O=C(Oc1ccccc1)N1CCC[C@@]2(CCN(c3ccccn3)C2)C1	–
Cc1cccc(N2NC(=O)/C(=C/c3ccc(-c4ccc(Cl)c(C(=O)O)c4)o3)C2=O)c1	–
NC[C@@H]1O[C@H](O[C@H]2[C@H](O)[C@H](O[C@@H]3O[C@H](CO)[C@@H](O)[C@H](N)[C@@H]3O)[C@@H](N)C[C@H]2N)[C@@H](O)[C@H](O)[C@@H]1O	–
COc1ccccc1C(=O)/C=C/c1ccc(N2CCCCC2)c([N+](=O)[O-])c1	16µM
N#C/C(=C\c1c(F)cccc1Cl)S(=O)(=O)c1ccccn1	–
Cc1ccc(N2CCN(/N=C/c3ccccc3[N+](=O)[O-])CC2)cc1	–
CN1/C(=C\C=Nc2cc(S(=O)(=O)N3CCOCC3)ccc2N2CCOCC2)C(C)(C)c2ccccc21	–
CCOc1cc(/C=N/N=C(N)N)ccc1OCc1ccc(Cl)cc1	32µM
N=c1c2c(ncn1CCCO)Oc1cc(O)ccc1C2c1ccccc1 (stereo not drawn)	–
COc1cc2ncnc(NCc3ccccc3Cl)c2cc1OC	1.3µM
CC(=O)Nc1ccc2c(CSc3nnc(N)s3)cc(=O)oc2c1	–
O=C(/C=C/c1ccccc1O)c1ccc(Cl)cc1	40µM
CCC(Oc1ccc2c(=O)c(-c3ccccc3OC)coc2c1)C(=O)OCc1ccccc1 (stereo not drawn)	–
SMILES	ERK EGF inh
CCCn1c(C)nc2c(NCCCN(CC)CC)nc(C)nc21	–
COc1ccc(C(=O)N2CCC[C@@]3(CCN(c4ccccc4)C3)C2)cc1	–
NNC(=O)c1ccc(COc2cccc3cccnc23)cc1	–
C#CCOC(=O)Nc1ccc(OCC(F)(F)F)nc1	–
c1csc(CNc2ncncc2-c2ccc3c(c2)OCO3)c1	–
O=C1/C(=C/c2ccc(O)c(O)c2)SC(=S)N1Nc1ccccc1	13µM
Cc1ccc(SC[C@H](c2ccccc2)N2CCN(C)CCC2=O)cc1	–
CC(C)(O)[C@@H]1CCC[N+]2(C)CCCC[C@H]12 (stereo partly drawn)	–
COc1ccccc1N1CCN(C(=O)/C=C/c2cccc([N+](=O)[O-])c2)CC1	–
O=[N+]([O-])c1ccc(O)c(Nc2ncnc3ccccc23)c1	–
CC(NC(=O)C12CC3CC(CC(C3)C1)C2)C(=O)N/N=C/C1=C(N2CCOCC2)C(=C\c2cccc([N+](=O)[O-])c2)/CC1 (stereo not drawn)	–
CC(C)(C)[Si](C)(C)c1c2c(nc3ccc(OCc4ccccc4)cc13)-c1cccc(=O)n1C2	–
O=C(O)CC/C=C\C[C@@H]1CO[C@H](c2ccccc2Cl)O[C@@H]1c1ccccc1O	–
COc1ccc(NC2=CC(=O)CC(c3ccccc3)C2)cc1 (stereo not drawn)	–
COc1ccc2c(c1)C(=O)[C@H](OC(=O)NCc1ccco1)[C@@H](c1ccc(OC)c(Br)c1)O2	–
O=C1/C(=C\c2ccc(-c3ccccc3[N+](=O)[O-])o2)C(c2ccccc2)=NN1c1ccccc1	28µM
CC(C)(C)C(=O)NC(NC(=O)C(C)(C)C)c1ccc([N+](=O)[O-])cc1	–
Cc1ccccc1NC(=S)NCC1CCC(CNC(=S)Nc2ccccc2C)CC1 (stereo not drawn)	–
COCCn1c(=O)c(-c2ccccc2)nc2cnc(Nc3ccccc3)nc21	–
C=C(COC)C1=CCC(C(=O)OC)(C(=O)OC)[C@@H](C[N+](=O)[O-])c2ccccc21	–
COc1cc2ncnc(NCc3ccc(Cl)cc3)c2cc1OC	2.2µM
Cc1cc2ccc(=O)oc2cc1OC[C@@H](O)C(C)(C)O	–
Cc1cc(C)cc(-c2cc3c(c(-c4c(O)c(-c5cc(C)cc(C)c5)cc5c4CCCC5)c2O)CCCC3)c1	–
CN1/C(=C\C=C2/C(=O)Oc3ccccc3C2=O)C(C)(C)c2ccccc21	–
N=C(N)c1ccc(OCCCCCOc2ccc(C(=N)N)cc2)cc1 (tested in a mixture with another compound)	–
SMILES	ERK EGF inh
COC(=O)N[C@H](CC(C)=O)c1ccccc1	–
COc1cccc(CNC(=S)Nc2cc(C)cc(C)c2)c1	–
COC(=O)NC(c1ccccc1)C1(C(=O)OC)C(=O)Cc2ccccc21 (stereo not drawn)	–
CN1CCN(CC(O)COCCOc2ccc(Br)cc2)CC1 (stereo not drawn)	–
C#CCCCCCCCCCCCC(=O)CC(O)COC(C)=O (stereo not drawn)	–
O=c1c(O)c(-c2ccc(O)c(O)c2)oc2c(OC3OC(CO)C(O)C(O)C3O)c(O)cc(O)c12 (stereo not drawn)	–
COc1cccc([C@@H]2Oc3ccc(OC)cc3C(=O)[C@H]2OC(=O)Nc2ccc(C)c(Br)c2)c1	–
CCCCC[C@H](O)/C=C/C=C\C/C=C\C/C=C\CCCC(=O)O	–
COc1ccc(OC)c(-c2c3cc(O)c(=O)cc-3oc3cc(O)c(O)cc23)c1	25µM
CCN1C(=O)/C(=C\c2ccncc2)SC1=S	–
CCc1ccccc1NC(=S)NCC1CCN(c2ccc(OC)cc2)C1 (stereo not drawn)	14µM
CC[C@H]1C2=C3C(CC[C@H]4C(OCc5ccc(F)cc5C(F)(F)F)OC[C@](C)([C@@H]34)N(C(=O)OC(C)(C)C)C2)C2COC(=O)OCC21 (stereo partly drawn)	–
N.N.N.N.N.N.N.N.N.N.N.N.N.N.O.O.[Cl-].[Cl-].[Cl-].[Cl-].[Cl-].[Cl-].[Ru].[Ru].[Ru]	16µM
C[C@@H](NCCc1ccc(O)cc1)[C@@H](O)c1ccc(O)cc1	–
C[C@@H](O)C#C[Si](C)(C)c1ccccc1	–
Cc1cc2ccccn2c1C(=O)Nc1ccccc1	–
N#C/C(=C\C1=C(N2CCOCC2)C(=C/c2cccc([N+](=O)[O-])c2)/CC1)C(=O)Nc1ccccc1F	3.5µM
NC(=S)N=Nc1c(O)n(Cc2ccccc2)c2ccccc12	–
COc1ccccc1CNc1ccnc(-c2ccc3c(c2)OCO3)n1	–
COc1ccc(-c2[nH]ncc2CN2CCC(OCc3ccccn3)CC2)c(F)c1	–
O=C(Nc1cccc(F)c1)N1CCC2(CC1)CCN(C(=O)c1csnn1)CC2	–
CN=C1S/C(=C\c2ccc(N3CCOCC3)cc2C)C(=O)N1C	–
CC1CCCC(C)N1/N=C/C=C/c1ccccc1[N+](=O)[O-] (stereo not drawn)	20µM
C[C@H]1CC[C@@H]2[C@@H](C)[C@H]3[C@H](C[C@H]4[C@@H]5CC=C6C[C@@H](O[C@]7(O[C@H]8O[C@@H](C)[C@@H](O)[C@@H](O)[C@@H]8O)C[C@@H](O[C@@H]8O[C@H](CO)[C@@H](O)[C@H](O)[C@@H]8O)[C@@H](O)[C@H](CO)O7)CC[C@]6(C)[C@H]5CC[C@@]34C)N2C1	–
COC(=O)c1ccccc1NC(=O)COC(=O)[C@H](C)NC(N)=O	–
SMILES	ERK EGF inh
Cc1cc(C)c(NC(=S)NCC2CCN(C(C)c3ccccc3)C2)c(C)c1 (stereo not drawn)	–
COC(=O)N1CCC2(CCN(C(=O)NC(C)C)CC2)CC1	–
C=CC1=C(C)/C(=C/c2[nH]c(Cc3[nH]c(/C=C4\NC(=O)C(C)=C4C=C)c(C)c3CCC(=O)O)c(CCC(=O)O)c2C)NC1=O	–
C[C@@H]1Oc2ccccc2C=C1/C=C/C(=O)O	–
COC(=O)CC1c2ccccc2C(Cc2ccc3c(c2)OCO3)=C(C)N1C(=O)OC (stereo not drawn)	–
Nc1nc(-c2ccccc2)c(N=Nc2ccccc2Cl)s1	18µM
